From PubChem BioAssay
An excerpt weighted towards active compounds, which were near 2.7% of everything screened.
14-3-3 Bad inh: disrupts binding of bovine 14-3-3 zeta to phospho-Bad peptide; actives 0.71% (n = 220,000); TR-FRET 14-3-3zeta/Dy647-pBad peptide displacement, 1 h; inhibition, % at 21.7 µM; P63103;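 active = inhibition above about 70%, limit read from the data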
Bim-Mcl-1: disrupts Bim peptide binding to human Mcl-1. Q07820. Bead-based flow cytometry, Bim peptide-Mcl-1 binding. actives 0.1% (n = 190,000). inhibition, % at 10 µM; in the data active = inhibition above about 40%
Target sequence (Q07820 whole entry, looked up): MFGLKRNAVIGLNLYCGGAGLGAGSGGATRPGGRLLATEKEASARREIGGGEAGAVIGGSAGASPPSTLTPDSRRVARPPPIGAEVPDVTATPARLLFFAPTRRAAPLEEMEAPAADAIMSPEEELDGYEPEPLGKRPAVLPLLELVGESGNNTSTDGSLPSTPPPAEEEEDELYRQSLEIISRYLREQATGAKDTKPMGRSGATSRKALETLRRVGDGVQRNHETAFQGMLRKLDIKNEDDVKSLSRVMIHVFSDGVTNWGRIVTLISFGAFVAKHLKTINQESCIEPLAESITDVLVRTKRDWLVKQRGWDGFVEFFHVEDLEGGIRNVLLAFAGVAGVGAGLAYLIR
eIF4E 4G PPI: inhibitors of eIF4E and eIF4G interaction in translation initiation. inhibition, % at 21.7 µM. AID 782. P63073+Q04637. actives 0.37% (n = 220,000). TR-FRET eIF4E-eIF4GI(517-606) binding, 2 h;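 active = inhibition above about 30%, limit read from the data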
Mcl1 Noxa PPI: Mcl-1/Noxa interaction inhibition | inhibition, % at 21.7 µM | AID 1022 | TR-FRET Mcl-1/Noxa peptide binding, 2 h | actives 1.5% (n = 220,000);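 active = compounds that cut the protein-peptide binding signal by more than 50% relative to plate controls in a single-dose test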;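 note: His-tagged Mcl-1 with rhodamine Noxa BH3 peptide and terbium anti-His antibody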
Mcl1 Bid PPI: disrupts binding of human Mcl-1 to Bid peptide; TR-FRET Mcl-1/Bid-Dy647 peptide binding, 1536-well; inhibition, % at 21.7 µM; AID 1021; Q07820; actives 0.97% (n = 220,000);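 active = compounds that cut the binding signal by more than half at the single screening dose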;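 note: His-tagged Mcl-1 with europium anti-His antibody binding Bid BH3 peptide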
Pf gamet viab: P. falciparum stage V gametocyte viability inhibition; inhibition, % at 10.9 µM; P. falciparum stage V gametocytes, ATP luminescence, 24 h; actives 0.065% (n = 150,000); AID 743093;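 active = inhibition above the mean plus 3 SD of compounds within the control limits, set per campaign, cut at about 38% in these data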
Large screens that a line does not name were inactive; [ ] = another dose, or the depositor's remark.

O=C(Nc1nc(N2C(=O)c3ccccc3C2=O)n(-c2ccccc2)n1)c1ccc(Cl)cc1	none (no result: Pf gamet viab)
CCOC(=O)c1c(-c2ccc(-c3ccccc3)cc2)csc1NC(=O)C1C2CCC(O2)C1C(=O)O (configuration not stated)	Mcl1 Noxa PPI 56
COC(=O)c1ccc(N2CCS(=O)(=O)CC2)cc1	none
Cc1cccn2cc(COc3ccc(-c4ccccc4)cc3)nc12	14-3-3 Bad inh 79.2
Cc1ccc(C(=O)NCc2ccccn2)cc1Cl	none
CCOC(=O)C1=C(O)c2ccccc2C(=O)/C1=C\c1ccc(C)cc1	Mcl1 Noxa PPI 79 (no result: Pf gamet viab)
COC(=O)c1cc(NC(=O)CC2NC3CCCCC3NC2=O)cc(C(=O)OC)c1 (configuration not stated)	none
O=C(CSc1ncn[nH]1)Nc1c(Br)cc([N+](=O)[O-])cc1Br	none (no result: Pf gamet viab)
COCCCNC(=O)CSc1ccsc1[N+](=O)[O-]	none
CCN1/C(=C\C=C2\C(=O)N(c3ccccc3)C(=S)N2C)Sc2ccccc21	14-3-3 Bad inh 95, Mcl1 Noxa PPI 60, Mcl1 Bid PPI 78
COc1ccc(Cn2c(CCC(=O)Nc3ccccc3OC)nc3cccnc32)cc1	none
CCC1CCC2(CC1)NC(CO)(CO)CO2 (configuration not stated)	Mcl1 Bid PPI 63.6 (no result: Pf gamet viab)
Cn1c(NC(=O)Cc2ccc(F)cc2)cc(=O)n(C)c1=O	Mcl1 Bid PPI 65 (no result: Pf gamet viab)
O=C(Nc1ccc([N+](=O)[O-])cc1)Nc1ccc(OC(F)F)c(Cl)c1	Mcl1 Noxa PPI 52
O=C1C=CC(=O)N1c1ccc(Sc2ccc([N+](=O)[O-])cc2)cc1	Mcl1 Noxa PPI 73 (no result: Bim-Mcl-1, Pf gamet viab)
COc1cc(OC)cc(C(=O)N[C@H](C(=O)OCC(=O)NC(=O)c2cccn2C)C(C)C)c1	Mcl1 Bid PPI 92
Cc1nnc(Sc2cc(C(=O)NC3CC3)c3ccccc3n2)s1	Mcl1 Bid PPI 99 (no result: Bim-Mcl-1)
COc1c(C)cc(C(=O)C2CCCN(Cc3ccc(Oc4ncccn4)cc3)C2)cc1C (configuration not stated)	eIF4E 4G PPI 70
COc1cc(/C=C2\SC(=O)NC2=O)ccc1Oc1ccc([N+](=O)[O-])cc1[N+](=O)[O-]	Mcl1 Noxa PPI 86.8 (no result: Pf gamet viab)
O=C(C1CCCN(S(=O)(=O)c2cccc3cccnc23)C1)N1CCc2ccccc21 (configuration not stated)	none (no result: Pf gamet viab)
COc1ccc(C2C(C#N)=C(N)OC3=C2C(=O)CCC3)cc1OC (configuration not stated)	Mcl1 Bid PPI 70
COc1ccc(C(=O)/C=C(\N)C(F)(F)F)c(O)c1	Mcl1 Noxa PPI 69 (no result: Pf gamet viab)
Cc1cccc(C(=O)Nc2ccc(N3CCN(S(C)(=O)=O)CC3)cc2)c1	none
COCCn1nnnc1C(c1ccc(O)c(OC)c1)N1CCc2ccccc2C1 (configuration not stated)	Mcl1 Noxa PPI 77
CCCCC(=O)NC(=S)Nc1cccc(NC(=O)c2ccccc2)c1	none
COc1cccc(-n2c(C)cc(/C=C3/C(=N)N4C(=NC3=O)SN=C4S(C)(=O)=O)c2C)c1	none
Cc1nn(C)c(Cl)c1CN1CCCC(CO)(Cc2ccccc2)C1 (configuration not stated)	none
CCc1cc2c(N=Nc3c(O)[nH]c4ccccc34)ncnc2s1	none (no result: Pf gamet viab)
O=C(Nc1ccc2c(c1)OCCO2)c1cccc2nc3ccccc3nc12	Mcl1 Noxa PPI 62
O=C(c1csc2c1CCCCC2)N1CCN(c2ncccn2)CC1	none
O=C(CNC(=O)c1ccccc1Br)N/N=C/c1ccccc1O	none (no result: Pf gamet viab)
CCCn1nc(NC(=O)c2cccs2)c2cc3ccccc3nc21	14-3-3 Bad inh 77[fluorescence artefact?]
COc1ccc2nc(Nc3sc4c(c3C(N)=O)CCCC4)sc2c1	Mcl1 Noxa PPI 100
CCOc1ccc(/C=C2\SC(=S)NC2=O)cc1OC	none
CCn1c(SCC(=O)Nc2c(C)n(C)n(-c3ccccc3)c2=O)nc2c1c(=O)n(C)c(=O)n2C	none (no result: Pf gamet viab)
S=c1[nH]nc(-c2ccco2)n1/N=C/c1ccc(Cl)cc1	eIF4E 4G PPI 33
CCCCCCNC(=O)N[C@@H](C(=O)NCCC[C@H]1CN2C(=NC[C@@H]2Cc2ccccc2)N1CCc1cccc(OC)c1)C(C)C	eIF4E 4G PPI 41.2 (no result: Bim-Mcl-1, Pf gamet viab)
COc1ccc([C@H]2CC(=O)C=C(c3ccc(Cl)c(F)c3)C2)cc1	none (no result: 14-3-3 Bad inh, Bim-Mcl-1, eIF4E 4G PPI, Mcl1 Noxa PPI, Mcl1 Bid PPI)
COc1cc(-c2nc3ccccn3c2/N=C/c2cc(OC)c(O)cc2Cl)ccc1O	Mcl1 Noxa PPI 57.3
Cn1cc(/C=C2\SC(=O)NC2=S)c2ccccc21	none
O=C(CC1S/C(=N/N=C/c2c[nH]c3ccccc23)NC1=O)Nc1ccccc1 (configuration not stated)	Mcl1 Noxa PPI 61, Mcl1 Bid PPI 56
CCN1CCN(CC(=O)Nc2nc3ccc(OC)cc3s2)CC1	14-3-3 Bad inh 79[fluorescence artefact?] (no result: Pf gamet viab)
C/C(CC(=O)Nc1ccc([N+](=O)[O-])cc1)=N\NC(=O)c1ccccc1O	none (no result: 14-3-3 Bad inh, Bim-Mcl-1, eIF4E 4G PPI, Mcl1 Noxa PPI, Mcl1 Bid PPI)
O=C(NNC(=O)C1C2CCC(C2)C1C(=O)O)c1cccc(Cl)c1 (configuration not stated)	none
